Reference: PubChem BioAssay
Calls of active or inactive are those of the source. Unless noted, no rule for the calls is given here.

system: not listed separately; assay: signal quenchers or enhancers, Cy5 substrate/SSB – biochemical, NIH Clinical Collection, E. coli SSB, artefact control for HCV NS3 helicase inhibitor project (AID 743268); conditions: Cy5-oligo bound E. coli SSB, fluorescence interference

Compound	fluorescence ratio
CO[C@H]1C=CO[C@@]2(C)Oc3c(C)c(O)c4c(O)c(c(/C=N/N5CCN(C6CCCC6)CC5)c(O)c4c3C2=O)NC(=O)C(C)=CC=C[C@H](C)[C@H](O)[C@@H](C)[C@@H](O)[C@@H](C)[C@H](OC(C)=O)[C@@H]1C	1.02 (inactive)
CC/C(O)=N/S(=O)(=O)c1ccc(-c2c(-c3ccccc3)noc2C)cc1	1.03 (inactive)
CO[C@H]1C=CO[C@@]2(C)Oc3c(C)c(O)c4c(O)c(c5c(c4c3C2=O)=NC2(CCN(CC(C)C)CC2)N=5)NC(=O)C(C)=CC=C[C@H](C)[C@H](O)[C@@H](C)[C@@H](O)[C@@H](C)[C@H](OC(C)=O)[C@@H]1C	0.96 (inactive)

system: Hepatitis C virus NS3 helicase; assay: blockers of NS3h binding to DNA – biochemical, fluorescence polarization, NIH Clinical Collection, primary screen (AID 743270); conditions: NS3 helicase binding to Cy5-dT15 DNA, stronger effect = higher value, concentration not given here

Compound	inhibition
O=C(O)COCCN1CCN([C@@H](c2ccccc2)c2ccc(Cl)cc2)CC1	-1.98% (inactive)
CO[C@H]1C=CO[C@@]2(C)Oc3c(C)c(O)c4c(O)c(c(/C=N/N5CCN(C6CCCC6)CC5)c(O)c4c3C2=O)NC(=O)C(C)=CC=C[C@H](C)[C@H](O)[C@@H](C)[C@@H](O)[C@@H](C)[C@H](OC(C)=O)[C@@H]1C	-3.56% (inactive)
CC/C(O)=N/S(=O)(=O)c1ccc(-c2c(-c3ccccc3)noc2C)cc1	-1.97% (inactive)
CO[C@H]1C=CO[C@@]2(C)Oc3c(C)c(O)c4c(O)c(c5c(c4c3C2=O)=NC2(CCN(CC(C)C)CC2)N=5)NC(=O)C(C)=CC=C[C@H](C)[C@H](O)[C@@H](C)[C@@H](O)[C@@H](C)[C@H](OC(C)=O)[C@@H]1C	-2.77% (inactive)

target: Single-stranded DNA-binding protein (Escherichia coli (strain K12)) (UniProt P0AGE0); assay: SSB-ssDNA binding inhibitors – biochemical, fluorescence polarization, NIH Clinical Collection, counter-screen for HCV NS3 helicase inhibitor project (AID 743271; in the data active = inhibition above about 28%); conditions: E. coli SSB-DNA binding, stronger effect = higher value, concentration not given here

Compound	inhibition
O=C(O)COCCN1CCN([C@@H](c2ccccc2)c2ccc(Cl)cc2)CC1	-1.64% (inactive)
CO[C@H]1C=CO[C@@]2(C)Oc3c(C)c(O)c4c(O)c(c(/C=N/N5CCN(C6CCCC6)CC5)c(O)c4c3C2=O)NC(=O)C(C)=CC=C[C@H](C)[C@H](O)[C@@H](C)[C@@H](O)[C@@H](C)[C@H](OC(C)=O)[C@@H]1C	9.91% (inactive)
CC/C(O)=N/S(=O)(=O)c1ccc(-c2c(-c3ccccc3)noc2C)cc1	-2.76% (inactive)
CO[C@H]1C=CO[C@@]2(C)Oc3c(C)c(O)c4c(O)c(c5c(c4c3C2=O)=NC2(CCN(CC(C)C)CC2)N=5)NC(=O)C(C)=CC=C[C@H](C)[C@H](O)[C@@H](C)[C@@H](O)[C@@H](C)[C@H](OC(C)=O)[C@@H]1C	1.44% (inactive)

system: not listed separately; assay: compounds distorting NS3 helicase fluorescence signal – biochemical, NIH Clinical Collection, artefact control for HCV NS3 helicase inhibitor project (AID 743272); conditions: fluorescence interference counterscreen, HCV NS3 helicase assay; stronger effect = lower value;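 also: HCV NS3 helicase with a Cy5 labelled single stranded DNA probe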

Compound	fluorescence ratio
O=C(O)COCCN1CCN([C@@H](c2ccccc2)c2ccc(Cl)cc2)CC1	0.95 (inactive)
CO[C@H]1C=CO[C@@]2(C)Oc3c(C)c(O)c4c(O)c(c(/C=N/N5CCN(C6CCCC6)CC5)c(O)c4c3C2=O)NC(=O)C(C)=CC=C[C@H](C)[C@H](O)[C@@H](C)[C@@H](O)[C@@H](C)[C@H](OC(C)=O)[C@@H]1C	1.01 (inactive)
CC/C(O)=N/S(=O)(=O)c1ccc(-c2c(-c3ccccc3)noc2C)cc1	1.01 (inactive)
CO[C@H]1C=CO[C@@]2(C)Oc3c(C)c(O)c4c(O)c(c5c(c4c3C2=O)=NC2(CCN(CC(C)C)CC2)N=5)NC(=O)C(C)=CC=C[C@H](C)[C@H](O)[C@@H](C)[C@@H](O)[C@@H](C)[C@H](OC(C)=O)[C@@H]1C	0.96 (inactive)
